This is part of a sample that, as a whole, favours compounds with a hit. Of some 79,000 tested, about 15% had one in any assay. The source made the active and inactive calls. Rule as the data show it: active = growth inhibition above about 70%; inactive = the rest.
Legend:
[1] = NCI Yeast Anticancer Drug Screen. Data for the rad50 strain (AID 155);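 also: 0% = growth of vehicle-only cultures of the same strain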; conditions: S. cerevisiae rad50 strain growth inhibition; at 50.0 µM; active compounds read high
Summary of the method: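 Genetically altered yeast (DNA repair pathway); compound treatment; growth inhibition vs vehicle ctrl.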

[2] = NCI Yeast Anticancer Drug Screen. Data for the mec2-1 strain (AID 157); conditions: S. cerevisiae mec2-1 strain, at 50.0 µM, active compounds read high
Summary of the method: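 Cells of the genetically defined mec2-1 yeast strain are incubated with test compound. Inhibition of growth is calculated against vehicle-treated controls.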

[3] = NCI Yeast Anticancer Drug Screen. Data for the sgs1 mgt1 strain (AID 161);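 also: 0% = growth of cultures given vehicle only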; conditions: S. cerevisiae sgs1 mgt1 strain, at 50.0 µM, active compounds read high
Summary of the method: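 Genetically altered yeast, compound exposure, growth inhibition relative to vehicle.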

[4] = NCI Yeast Anticancer Drug Screen. Data for the cln2 rad14 strain (AID 165);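 also: 0% = growth equal to vehicle treated cultures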; conditions: S. cerevisiae cln2 rad14 strain, at 50.0 µM, active compounds read high
Summary of the method: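 The screen exposed genetically defined yeast (cln2 rad14) to test compounds and scored growth inhibition relative to vehicle-treated controls.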

[5] = NCI Yeast Anticancer Drug Screen. Data for the bub3 strain (AID 167); conditions: S. cerevisiae bub3 mutant strain, at 50.0 µM, active compounds read high
Summary of the method: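 Yeast carrying a defined mutation is treated with each compound, and growth is compared with that of vehicle-exposed cells to give inhibition.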

[6] = NCI Yeast Anticancer Drug Screen. Data for the mlh1 rad18 strain (AID 175); conditions: S. cerevisiae mlh1 rad18 strain growth inhibition; at 50.0 µM; active compounds read high
Summary of the method: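 Compound-treated yeast growth, normalised to vehicle controls. Strain bears defined DNA repair mutations.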

Measured: growth inhibition

CC1(C)CN(Cc2ccccc2)C(C)(C)CN1
inactive: [1] -5.85% | [2] -6.65% | [3] -6.4% | [4] -54.6% | [5] -10.5% | [6] -4.65%

O=C(CCc1ccccc1C(=O)O)c1ccccc1O
inactive: [1] 0.7% | [2] -9.55% | [3] -3.35% | [4] 17.2% | [5] 5.5% | [6] -7.6%

CCCOC(=O)O[C@H]1CC[C@@]2(C)C(=CC[C@H]3[C@@H]4CC[C@H]([C@H](C)CCCC(C)C)[C@@]4(C)CC[C@@H]32)C1
inactive: [1] -34.6% | [2] -31% | [3] -27.7% | [4] 3.9% | [5] -28.8% | [6] -34.4%

c1ccc2c(c1)Nc1nsnc1N2
inactive: [1] 3.8% | [2] -9.4% | [3] -6% | [4] 13.8% | [5] 13.2% | [6] 2.25%

CC(C)NC(=O)Oc1ccccc1C(=O)OCc1ccccc1
inactive: [1] -0.45% | [2] 14.1% | [3] 28.9% | [4] -15.1% | [5] 13.4% | [6] 21.2%

O=c1ccn(C2OC(C(O)CO)C(O)C2O)c(=O)[nH]1 (configuration not stated)
inactive: [1] -4.95% | [2] -2.55% | [3] 5.45% | [4] -60.8% | [5] -8.15% | [6] 9.25%

O=C(O)Cc1cccc(C(=O)O)c1
inactive: [1] -1.55% | [2] -8% | [3] -7.3% | [4] 8.4% | [5] -0.45% | [6] -3.35%

Nc1cccc([N+](=O)[O-])c1O
inactive: [1] 4.75% | [2] 2.45% | [3] 12.7% | [4] 9.75% | [5] 5.4% | [6] 12.4%

COC(=O)C1=C(C)N(NC(=O)c2ccccc2)C2(O)CCCC(=O)C12C (configuration not stated)
inactive: [1] 20.2% | [2] 2.2% | [3] 17.8% | [4] -29.6% | [5] -6.05% | [6] 23.9%

O=[N+]([O-])c1ccc(Nc2nc3ccccc3s2)cc1
inactive: [1] 6.75% | [2] 11.8% | [3] -24.7% | [4] -21.5% | [5] 5.75% | [6] 15.2%

CC(=O)Nc1c(I)c(C(=O)NC2C(O)OC(CO)C(O)C2O)c(I)c(N(C)C(C)=O)c1I (configuration not stated)
inactive: [1] -27.2% | [2] 4.55% | [3] -14.2% | [4] -21.6% | [5] -21.5% | [6] -38%

COc1ccc(/C=C2\Cc3ccccc3C2=O)cc1OC
inactive: [1] -0.05% | [2] -10.2% | [3] -9.85% | [4] 8.25% | [5] -25.4% | [6] -1.5%

COC(=O)c1cccc(Cl)c1C(=O)c1ccc(C)cc1C
inactive: [1] -25% | [2] -8.3% | [3] -9.1% | [4] -52.9% | [5] 31.1% | [6] 11.4%

CCC1(CCCCCBr)OCCO1
inactive: [1] 13.9% | [2] 12.6% | [3] 19.6% | [4] 10.2% | [5] 14.8% | [6] 7.9%

CC(=O)Nc1cc(OC(C)=O)nc2c1CCC2
inactive: [1] 14.2% | [2] -0.05% | [3] -5.5% | [4] 7.95% | [5] -1.05% | [6] 11.6%

Cc1ccc(S(=O)OCC23CC4CC(CC(C4)C2)C3)cc1 (configuration not stated)
inactive: [1] 17.5% | [2] 1.6% | [3] -1.05% | [4] 17.5% | [5] -5.55% | [6] -30.6%

CCOC(=O)c1[nH]c(C)cc1C
inactive: [1] 2.95% | [2] -15.9% | [3] -7.55% | [4] -18.2% | [5] -22.4% | [6] -0.9%

CCc1cc(COC(C)=O)on1
inactive: [1] 5.35% | [2] -18.5% | [3] -8.4% | [4] -35.9% | [5] -1.9% | [6] -2.6%

CC1CC(=O)CC(C)C1 (configuration not stated)
inactive: [1] 1.7% | [2] -0.1% | [3] -10.5% | [4] -27.1% | [5] 19.9% | [6] 16.6%

COc1cc2c3c(c1OC)-c1[nH]c4ccccc4c1C1CCCN(CC2)C31 (configuration not stated)
inactive: [1] -54.9% | [2] -19.9% | [3] -20.4% | [4] -29.9% | [5] -16.4% | [6] -11.7%

CO[C@H](C)[C@@](O)(C(=O)OCC1=CCN2CCC[C@@H]12)C(C)C
inactive: [1] -2.3% | [2] -9.4% | [3] 32.4% | [4] 8.65% | [5] 4.5% | [6] 16.3%

Cn1c(=O)c2c(nc(N)n2C)n(C)c1=O
inactive: [1] -16.8% | [2] -8.35% | [3] 5.8% | [4] -30.2% | [5] -33.6% | [6] -20.4%

CCCC(=O)OCc1ccc(Cl)cc1Cl
inactive: [1] 31.6% | [2] 13.3% | [3] 14.8% | [4] 7.75% | [5] 0% | [6] 13.9%

COC1OC(COS(C)(=O)=O)C(OS(C)(=O)=O)C(OS(C)(=O)=O)C1OS(C)(=O)=O (configuration not stated)
inactive: [1] -2.8% | [2] -7.05% | [3] -26.4% | [4] -67% | [5] 1.4% | [6] 10.3%

Cc1[nH]c(=O)[nH]c(=O)c1/C=C/C(=O)NC(CO)CS(=O)C(C)C (configuration not stated)
active: [1] 83.2% | [3] 95.4% | [5] 79.7% | [6] 85.7%
inactive: [2] 63.5% | [4] 64.7%

CC(Cl)S(N)(=O)=O (configuration not stated)
inactive: [1] -11.7% | [2] -11.7% | [3] -19.2% | [4] -6.45% | [5] 7.45% | [6] 2.15%

O=C(O)C(c1cccs1)C1(O)CCCCC1 (configuration not stated)
inactive: [1] -0.75% | [2] -7.2% | [3] -2.25% | [4] -1.65% | [5] -2.5% | [6] -5.3%

O=C(Nc1nc2ccc([N+](=O)[O-])cc2s1)C(=O)C(C(=O)c1ccccc1F)C1OC(=O)c2ccccc21 (configuration not stated)
inactive: [1] 29.8% | [2] 39.6% | [3] 59.5% | [4] 25.6% | [5] 38.5% | [6] 27.8%

[O-][N+](=Nc1ccc(Sc2ccccc2)cc1)c1ccc(Sc2ccccc2)cc1
inactive: [1] -4.65% | [2] 2.3% | [3] 19% | [4] -17% | [5] 21.9% | [6] 28.1%

Cc1nc(Cl)c(C)c(Cl)n1
inactive: [1] 13.4% | [2] -28.6% | [3] 1.4% | [4] 5.2% | [5] -5% | [6] 15.9%

CSc1nc(NC2OCC(O)C(O)C2O)c(C(C)=O)c(=O)n1C (configuration not stated)
inactive: [1] 3.7% | [2] -7.35% | [3] 8.2% | [4] -1.95% | [5] -33.4% | [6] 4.4%

CC/C(=N\O)c1ccc2cc(Cl)c3ccccc3c2c1
inactive: [1] 21.7% | [2] 25.4% | [3] 44.5% | [4] 8.75% | [5] 54.2% | [6] 31.9%

CCCCN(c1ccccn1)S(=O)(=O)c1ccccc1
inactive: [1] -2.3% | [2] 19.8% | [3] 19.3% | [4] 7.6% | [5] -3.55% | [6] 5.75%

Cc1ccc(S(=O)(=O)N2CN(S(=O)(=O)c3ccc(C)cc3)CN(S(=O)(=O)c3ccc(C)cc3)C2)cc1
inactive: [1] -29.4% | [2] -32.2% | [3] -22.8% | [4] -6.9% | [5] -40.3% | [6] -24.8%

CCCCCCC(O)CCCCCCCCCCC(=O)OC (configuration not stated)
inactive: [1] 33.1% | [2] 4.5% | [3] 20.6% | [4] -26.4% | [5] 12.8% | [6] 33.8%

N#CC(C#N)=C/C=C/C=C/c1c(Cl)cccc1Cl
inactive: [1] -6% | [2] 1.8% | [3] 0.95% | [4] -3.25% | [5] -6.8% | [6] -14.4%

CCCN(CCC)C(=O)c1ccc(C(C)C)cc1
inactive: [1] 11.2% | [2] 7.05% | [3] 19.1% | [4] -6.8% | [5] 9.7% | [6] 9.7%

COC(=O)/C=C/c1ccc([N+](=O)[O-])cc1
inactive: [1] -6.3% | [2] -2.5% | [3] 20.9% | [4] -24% | [5] 8.15% | [6] -18.2%

OCCN(CCO)c1cc(/C=C/c2cccc3ccccc23)nc2ccccc12
inactive: [1] 56.9% | [2] 11.3% | [3] 39.6% | [4] 3.85% | [5] -6.5% | [6] 37.4%

CC(C)n1c(=S)[nH]c2c(=O)[nH]c(=O)[nH]c21
inactive: [1] -30.9% | [2] -22.4% | [3] 0.05% | [4] -53.2% | [5] 10.8% | [6] -17.4%

COc1cc([N+](=O)[O-])ccc1NC(=O)Nc1ccc(Cl)cc1[N+](=O)[O-]
inactive: [1] -4.8% | [2] 28.1% | [3] 24.6% | [4] -12.6% | [5] 29.4% | [6] 27.1%

COc1ccc(C23CCCC(=O)C2C2C(=O)CCCC23c2ccc(OC)cc2)cc1 (configuration not stated)
inactive: [1] 47.4% | [2] -0.85% | [3] 4.4% | [4] 10.6% | [5] 5.25% | [6] 13.1%
